In the supplement of paper PMC11732987, “Enantioselective OTUD7B fragment discovery through chemoproteomics screening and high-throughput optimisation” (Communications Chemistry, 2025):
Unmarked numbers belong to inactive results.

Biological target: T1, VCPIP1 (UniProt Q96JH7)
T1 sequence (whole entry): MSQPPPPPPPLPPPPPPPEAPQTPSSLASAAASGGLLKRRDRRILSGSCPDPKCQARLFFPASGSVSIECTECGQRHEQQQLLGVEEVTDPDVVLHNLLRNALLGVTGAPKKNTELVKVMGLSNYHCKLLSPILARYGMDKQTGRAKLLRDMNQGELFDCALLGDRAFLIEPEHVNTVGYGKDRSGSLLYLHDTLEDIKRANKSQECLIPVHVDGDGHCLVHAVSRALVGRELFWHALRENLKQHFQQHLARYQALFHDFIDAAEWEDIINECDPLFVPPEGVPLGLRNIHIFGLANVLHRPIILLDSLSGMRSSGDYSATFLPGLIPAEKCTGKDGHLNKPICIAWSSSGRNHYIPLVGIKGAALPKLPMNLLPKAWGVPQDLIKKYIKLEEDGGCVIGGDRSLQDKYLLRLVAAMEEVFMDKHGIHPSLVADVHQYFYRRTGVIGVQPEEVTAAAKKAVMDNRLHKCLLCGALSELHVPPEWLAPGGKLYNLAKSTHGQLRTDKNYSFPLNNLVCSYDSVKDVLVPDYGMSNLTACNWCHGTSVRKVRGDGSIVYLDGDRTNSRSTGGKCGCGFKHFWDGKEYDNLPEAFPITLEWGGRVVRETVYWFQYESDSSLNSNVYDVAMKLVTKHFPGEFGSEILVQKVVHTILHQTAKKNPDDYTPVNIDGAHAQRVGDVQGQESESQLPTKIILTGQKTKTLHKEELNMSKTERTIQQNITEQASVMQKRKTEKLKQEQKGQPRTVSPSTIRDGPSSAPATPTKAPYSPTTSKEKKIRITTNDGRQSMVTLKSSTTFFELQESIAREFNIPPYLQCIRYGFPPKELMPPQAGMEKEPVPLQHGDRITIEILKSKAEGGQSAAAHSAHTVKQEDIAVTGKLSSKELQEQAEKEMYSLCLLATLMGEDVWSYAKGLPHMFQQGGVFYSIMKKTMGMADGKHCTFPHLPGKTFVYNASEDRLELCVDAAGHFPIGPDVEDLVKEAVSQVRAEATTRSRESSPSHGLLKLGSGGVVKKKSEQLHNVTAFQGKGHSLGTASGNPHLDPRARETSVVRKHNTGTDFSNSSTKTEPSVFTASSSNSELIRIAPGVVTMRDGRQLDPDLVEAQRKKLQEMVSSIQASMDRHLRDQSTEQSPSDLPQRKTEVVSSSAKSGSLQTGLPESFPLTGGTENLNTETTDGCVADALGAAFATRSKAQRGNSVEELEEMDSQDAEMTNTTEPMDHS
Test: log2 ratio of Biotin-Ahx-Ub-VS probe labelling (fragment/DMSO); higher = less target engagement (more negative = stronger competition), active = hit call of the paper (q ≤ 0.05, log2 ratio ≤ -1)
Details: compound concentration: 200 uM; treatment time: 3 h
Procedure: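 Competitive ABPP in HEK293T cell lysate. Lysates were treated with each chloroacetamide fragment at 200 µM for 3 h, then with Biotin-Ahx-Ub-VS (0.5 µM, 1 h), NeutrAvidin-enriched and analysed by diaPASEF LC-MS/MS. Protein LFQ was median-normalised; average log2 ratio is fragment/DMSO from an unpaired t-test (n=3 treated, n=44 DMSO). Hits: q ≤ 0.05, log2 ratio ≤ -1, unique peptides ≥ 2.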

Row | Compound | log2 ratio of Biotin-Ahx-Ub-VS probe labelling
1 | CN(C(=O)CCl)c1nc2ccccc2s1 | -0.54
2 | Cc1cccc(C(CNC(=O)CCl)N2CCOCC2)c1.Cl (stereo not given) | -0.833
3 | Cl.O=C(CCl)N1CCC(n2nc3ccccc3n2)CC1 | -2.56 (active)
4 | O=C(CCl)N(C1CCCC1)C1CCS(=O)(=O)C1 (stereo not given) | -0.0269
5 | C#Cc1cccc(NC(=O)CCl)c1 | -2.17 (active)
6 | Cc1ccc2nnc(CNC(=O)CCl)n2c1 | -1.34 (active)
7 | Cc1cc(C2CCCN2C(=O)CCl)nn1C.Cl (stereo not given) | -0.866
8 | CCN1C(=O)C2CN(C(=O)CCl)CCN2C1=O (stereo not given) | 0.103
9 | O=C(CCl)NCCc1ccc(F)cc1 | -0.91
10 | Cl.O=C(CCl)N1CCn2cncc2C1 | -0.196
11 | CC1Cc2ccccc2N1C(=O)CCl (stereo not given) | -1.3 (active)
12 | O=C(CCl)N1CCC(c2noc3cc(F)ccc23)CC1 | -2.98 (active)
13 | O=C(CCl)NCCC1=CCCCC1 | -0.647
14 | Cc1ccc(CC(NC(=O)CCl)c2ccccn2)cc1.Cl (stereo not given) | -1.64 (active)
15 | O=C(CCl)N1CCC(c2ccn[nH]2)C1 (stereo not given) | -0.333
16 | O=C(CCl)N[C@H]1CC[C@@H](CO)CC1 | -1.4 (active)
17 | O=C(CCl)N1CC=C(c2c[nH]c3ccccc23)CC1 | -2.41 (active)
18 | N#Cc1ccc(CNC(=O)CCl)cc1 | -1.31 (active)
19 | O=C(CCl)N1CCC(c2nc3ccccc3o2)CC1 | -2.76 (active)
20 | O=C(CCl)N(C1=CCCCC1)C1CC1 | -0.286

Row | Compound | log2 ratio of Biotin-Ahx-Ub-VS probe labelling
21 | O=C(CCl)Nc1cccc(C(=O)N2CCSCC2)c1 | -2.83
22 | Cl.O=C(CCl)N1CCC(Cc2nccs2)C1 (stereo not given) | -2.29 (active)
23 | CC1CN(c2ccc(NC(=O)CCl)cc2)CC(C)O1 (stereo not given) | -0.624
24 | COc1cccc(CN(C)C(=O)CCl)c1 | -0.854
25 | CS(=O)(=O)N1CCCN(C(=O)CCl)CC1 | -0.326
26 | Cc1n[nH]c(=O)c2c(NC(=O)CCl)oc(C)c12 | -0.15
27 | O=C(CCl)NC1CCOc2ccccc21 (stereo not given) | -2.21 (active)
28 | COc1ccc(C2CCCN2C(=O)CCl)c(OC)c1 (stereo not given) | -0.545
29 | O=C(CCl)N1c2ccccc2NC(=O)C12CCCC2 | -0.744
30 | O=C(CCl)N1CCc2nc[nH]c2C1c1ccc(Cl)cc1 (stereo not given) | -1.07 (active)
31 | CC(NC(=O)CCl)c1noc(Cc2ccccc2)n1 (stereo not given) | -1.42 (active)
32 | Cc1ccc(CN(CCO)C(=O)CCl)cc1 | -0.862
33 | CNC(=O)C1CCN(C(=O)CCl)CC1 | -0.28
34 | O=C(CCl)N1CCN(c2nc3ccccc3o2)CC1 | -0.288
35 | O=C(CCl)N1CCN2C(=O)CCC2C1 (stereo not given) | -0.0347
36 | CC(=O)Nc1ccc(NC(=O)CCl)cc1 | -1.31 (active)
37 | Cc1cc(NC(=O)CCl)n(-c2ccccc2)n1 | -0.6
38 | O=C(CCl)N1CCN(C(=O)Nc2ccccc2)CC1 | -0.418
39 | Cl.O=C(CCl)N[C@H]1C[C@@H](n2cccn2)C1 | -0.848
40 | CC1CCc2onc(CNC(=O)CCl)c2C1 (stereo not given) | -1.39 (active)
